High-throughput results (PubChem)
Hits are enriched below; roughly 20% of the tested compounds scored in any of these assays.
Cycloheximide cs: counter-screen hit for Shiga toxin inhibitors, cycloheximide; cell reporter, cycloheximide protein synthesis inhibition counterscreen; max response, %; 12% of 300,000 active; in the data active = max response mostly above about 13%, no sharp cut-off; inactive = mostly below about 14%; also: read at 38.3 µM for the half of the compounds with a filed dose
Pf growth 48h: inhibits P. falciparum growth in the first generation, 48 h | P. falciparum luciferase growth in erythrocytes, 48 h | Potency, µM (highest dose often 28.7 µM), usual class: inhibitors | 5.9% of 310,000 active | AID 504832
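Compounds are pin-transferred into medium, infected erythrocytes (2% hematocrit, 0.1% parasitemia final) are added, and plates sit one parasite generation at 37 C in 5% CO2. Detection reagent is then added and luminescence measured.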
Shiga toxin inh: Shiga toxin inhibition | Vero cells, Shiga toxin protein synthesis inhibition reporter | inhibition, % at 38.7 µM | 9.2% of 290,000 active | AID 2315; in the data active = inhibition mostly above about 28%, no sharp cut-off; inactive = mostly below about 43%
HCMV antiviral: inhibitors of human cytomegalovirus; 4.5% of 410,000 active; HFF cells, HCMV-luciferase reporter, 72 h; stronger effect = lower value; activity change, negative = inhibition, % at 57.5 µM; in the data active = activity change below about -60%; inconclusive = no clear call, values can overlap the other calls; inactive = above about -39%
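Luciferase read-out from HCMV-luciferase-infected HFFs (MOI 1 PFU/cell) 72 h post infection at 37C; compounds added after 16 h cell attachment; activity normalized between buffer-only basal and Salinomycin (10uM) inhibitor controls.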
Pf growth 96h: P. falciparum growth inhibition at 96 hour, primary screen for plastid delayed-death inhibitors | Potency, µM (doses to about 28.7 µM), actives largely listed as inhibitors | P. falciparum luciferase reporter growth, 96 h | AID 504834 | 6.9% of 320,000 active
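Readout is luminescence from an integrated firefly luciferase in P. falciparum. Red cells, 2% hematocrit and 0.05% parasitemia final, were cultured with compound through two parasite generations (96 hours) at 37 C, 5% CO2.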
A number is an active result; - = inactive; ? = inconclusive; . = no result shown; [ ] = another dose, or the depositor's remark. Unless noted, calls follow the shape of the dose curve; as a rule, active = well fitted inhibition curve with a large enough effect; inconclusive = small, poorly fitted or top-dose-only effect, or another doubt; inactive = no such curve, though single readings can be large or run the other way.

SMILES	Cycloheximide cs	Pf growth 48h	Shiga toxin inh	HCMV antiviral	Pf growth 96h
O=C(O)C1CC=CCC1C(=O)Nc1cccc(Cl)c1 (stereo unspecified)	-	-	-	-	-
CC(C)Cn1c(=O)c2sccc2n2c(CCCC(=O)NCCc3ccccc3)nnc12	.	.	.	-	.
CC1CCN(CCC(=O)N2CCCc3c2c(=O)oc2ccc(O)cc32)CC1	-	?	-	-	-
O=C(O)c1ccc(/C=C2\SC(=S)N(Nc3ccccc3)C2=O)cc1	23.6	-	79.8	-	?
CC(C)(C)c1ccc2c(S(=O)(=O)O)c(C(C)(C)C)ccc2c1	.	-	.	.	?
O=C1/C(=N/n2cnnc2)c2ccccc2N1Cc1ccccc1	-	-	-	.	9.3µM
O=C(c1cccnc1)N1CCc2ccccc21	-	-	-	-	-
C/C(=N\NC(=O)C(O)(c1ccccc1)c1ccccc1)c1ccc(NC(=O)CCCC(=O)O)cc1	-	-	-	-	-
COc1cccc(CN(C)C(=O)C2CCN(S(=O)(=O)c3cccs3)CC2)c1OC	.	?	.	-	?
Clc1ccccc1/C=C/C=N/Nc1nc(N2CCOCC2)nc(N2CCOCC2)n1	-	?	-	-	?
CCCNC(=O)c1ccc(N2CCC3(CC2)CC(c2ccccc2)=NO3)c(NC(=O)Cc2ccc(F)cc2)c1	-	?	-	-	4.7µM
Cc1ccc(-c2nc(C#N)c(NCC3CCCO3)o2)cc1 (stereo unspecified)	25	-	82	-	-
CC(NC(=O)Nc1ccc(Br)cc1)C(C)(C)C (stereo unspecified)	27	?	80	-	?
Cc1cccc(NC(=O)C2CCN(S(=O)(=O)c3c(C)nn(C)c3C)CC2)n1	-	-	-	?	?
COc1cc(/C=C/C(=O)N2CCN(C(=O)/C=C/c3cc(OC)c(OC)c(OC)c3)CC2)cc(OC)c1OC	-	-	-	.	-
COc1cc(NC(=O)c2cc3ccccc3o2)c(OC)cc1Cl	-	.	-	-	?
O=C(Cn1cnc2c(NCc3ccccc3)ncnc21)NCc1ccccn1	.	.	.	-	.
Cc1cc([N+](=O)[O-])c2c(c1C)C1C=CCC1C(c1ccccn1)N2 (stereo unspecified)	-	?	-	.	?
CC(SC1=NCCS1)C(=O)Nc1nnc(-c2ccc(Cl)cc2)s1 (stereo unspecified)	12	-	29	?	-
COC(C[C@H]1O[C@H]1[C@H](O)[C@@H](C)OCc1ccccc1)OC	-	-	-	-	-
O=C(O)CC1=C(O)C(=O)N(c2ccccc2)C1c1ccccc1 (stereo unspecified)	-	-	-	-	.
COc1ccc(C(C)(C)C)cc1NC(=O)Nc1ccc2c(c1)OCO2	-	?	-	-	-
COc1ccc(NC(=O)Cc2nc3ccccc3[nH]2)cc1	-	12µM	-	-	?
COc1ccc(-c2csc(C(O)c3ccc(F)cc3)n2)cc1OC (stereo unspecified)	.	.	.	-	.
CCS(=O)(=O)N1CC2(CN(C(=O)Nc3c(C)noc3C)[C@@H](CO)c3[nH]c4cc(OC)ccc4c32)C1	.	.	.	-	.
SMILES	Cycloheximide cs	Pf growth 48h	Shiga toxin inh	HCMV antiviral	Pf growth 96h
CCOC(=O)c1c(C)c2c(n1C)CCC/C2=N\O	-	-	-	-	11.7µM
Cc1ccc(Nc2nnc(SCC(=O)NC3CCS(=O)(=O)C3)s2)c(C)c1 (stereo unspecified)	-	?	-	-	2.6µM
COCCN(C(=O)C1CC1)c1nnc(-c2cccc(C)c2)s1	15	-	-	-	-
C=CCSc1nc2ccccc2n1C(=O)/C=C/c1ccc(OC)c(OC)c1	-	?	-	-103	-
O=c1c2ccccc2nc2c3ccccc3c(NCc3ccccn3)nn12	-	-	-	-	-
COc1cc2cc(C(c3nnnn3C(C)(C)C)N3CCC(C)CC3)c(=O)[nH]c2cc1OC (stereo unspecified)	-	?	-	-	.
O=c1[nH]c(=S)ccn1C1OC(CO)C(O)C1O (stereo unspecified)	.	.	.	-	.
Cc1ccccc1CNC(=O)c1ccc(Cl)c([N+](=O)[O-])c1	-	-	-	-	-
O=C(CN1C(=O)NC2(CCCCCC2)C1=O)c1ccc2c(c1)OCCO2	36	-	118	-	8.3µM
O=C(OCC(=O)N1CCc2ccccc21)c1ccccc1	43	-	118	-	-
Cc1[nH]n2c(=O)cc(-c3ccc(Cl)cc3)nc2c1-c1ccccc1	.	.	.	-107	.
CC1(O)c2ccccc2C(=O)N1CCc1ccccc1F (stereo unspecified)	43	-	66	-	-
Cc1nn(C)c(C)c1S(=O)(=O)N1CCC(C(=O)NC2CCCCC2)CC1	-	-	-	-	9.3µM
CN(c1ccc(C(=O)NCCSCc2ccco2)cc1)S(C)(=O)=O	30	-	41	?	.
COC(=O)N/N=C\c1ccccc1OC/C=C/c1ccccc1	31.5	?	-	.	9.28µM
CCCCNC(=O)c1onc(CSc2ccccn2)c1C(=O)NCCCC	.	.	.	-	.
COc1cc2ncnc(N[C@H](C)c3ccccc3)c2cc1OC	-	?	-	.	13µM
O=C(CN1CC[n+]2c(-c3cccs3)csc21)c1ccc(Br)cc1	-	13µM	-	-	-
Cc1cc(C)nc(NS(=O)(=O)c2ccc(NC(=O)c3snnc3C)cc2)n1	-	-	-	-	-
COc1ccc(C)cc1NC1=NCCCS1	-	-	-	-	-
COc1ccc(C=NNC(=O)c2ccccc2OCc2ccc(F)cc2)c(OC)c1	.	.	.	-	.
CCOc1ccc(Cc2onc3c2C(=O)CCC3)cc1OCC	-	-	-	-89	-
O=C(Nc1ccc(C(=O)N2CCOCC2)cc1)Nc1ccc(Cl)cc1Cl	-	-	-	-	-
O=C(NCCc1ccc(Cl)cc1)c1n[nH]c2ccccc12	-	-	40	-	-
CCOC(=O)[C@]12CCC=C1N(Cc1ccco1)C(=O)[C@H](CC(=O)N1CCN(C(=O)C3CC3)CC1)C2	.	.	.	-	.
SMILES	Cycloheximide cs	Pf growth 48h	Shiga toxin inh	HCMV antiviral	Pf growth 96h
O=C(Nc1cc2c(oc1=O)CCCC2=O)c1ccccc1	33.2	-	17.2	-	-
Nc1nc(=S)c2[nH]c(=S)[nH]c2[nH]1	.	.	.	-	.
OC(c1ccc(F)cc1)c1nc(-c2ccoc2)cs1 (stereo unspecified)	.	.	.	-	.
Clc1cccc(Nc2c3c(nc4ncnn24)CCC3)c1	-	9.3µM	-	-	-
O=S(=O)(c1cccc(C(F)(F)F)c1)N1CCN(c2nc(-c3cccs3)nc3cc(Cl)ccc23)CC1	-	.	-	.	.
CCOc1ccc(S(=O)(=O)NC(Cc2c[nH]c3ccccc23)C(=O)O)cc1 (stereo unspecified)	-	.	-	-	-
